# Compound activity deposited in PubChem BioAssay by National Center for Advancing Translational Sciences (NCATS).
# Pf growth 48h = Primary qHTS for delayed death inhibitors of the malarial parasite plastid, 48 hour incubation; P. falciparum luciferase growth in erythrocytes, 48 h; hit rate 5.9% among 310,000; AID 504832, 2011; Potency, µM (titrated, usually from 28.7 µM), actives largely listed as inhibitors
#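 Compounds are pin-transferred into medium, infected erythrocytes (2% hematocrit, 0.1% parasitemia final) are added, and plates sit one parasite generation at 37 C in 5% CO2. Detection reagent is then added and luminescence measured.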
# Sm TGR block = qHTS Assay for the Inhibitors of Schistosoma Mansoni Peroxiredoxins | hit rate 3% among 360,000 | Potency, µM (top dose mostly 114 µM), hits mostly inhibitors | purified TGR, DTNB reduction, TNB absorbance 405 nm | AID 485364, 2010; also: nearly all actives have a fitted effect of over 60% in size
#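 TGR 20 nM + NADPH 100 uM (dispensed conc.), cpd preinc 15 min RT; start with NADPH (500 uM addition) then DTNB (15 mM addition). Kinetic TNB absorbance, 405 nm filter. Four-parameter Hill fit across titration.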
# SARS PLpro yeast = qHTS of Yeast-based Assay for SARS-CoV PLP; S. cerevisiae expressing SARS-CoV PLpro, growth rescue; Potency, µM (series often up to 32.9 µM), actives largely listed as activators; hit rate 0.19% among 330,000; AID 485353, 2010; calls by dose curve; also: nearly all actives have a fitted effect of over 55% in size
# Pf growth 96h = Primary qHTS for delayed death inhibitors of the malarial parasite plastid, 96 hour incubation; P. falciparum luciferase reporter growth, 96 h; Potency, µM (top dose mostly 28.7 µM), most hits filed as inhibitors; hit rate 6.9% among 320,000; AID 504834, 2011
#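 Plates of compound plus infected erythrocytes (2% hematocrit, 0.05% parasitemia final) incubate 96 hours, 37 C, 5% CO2. Detection reagent added; reduced luminescence from the parasites' luciferase reporter flags inhibition.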
# A number is an active result; i = inactive; ? = inconclusive; nt = not tested or not shown; ! = a repeat was not active; [ ] = another dose, or the depositor's remark. Sampled rows, rich in hits. Any-hit rate of the full collection: about 12%. Unless noted, calls follow the shape of the dose curve; as a rule, active = well fitted curve in the direction sought with a large enough effect; inconclusive = small, poorly fitted or top-dose-only effect, or another doubt; inactive = no such curve, though single readings can be large; an effect the other way counts as inactive or inconclusive.
SMILES,Pf growth 48h,Sm TGR block,SARS PLpro yeast,Pf growth 96h
CCN(CC)c1ccc(C=Nc2ccccc2)c(O)c1,?,i,i,?
CC(C)(C)C(=O)N1CCN(C(c2ccccc2)c2ccccc2)CC1,12µM,?,i,10µM
CCC(=O)O[C@@]1(C(=O)CCl)C(C)CC2C3CCC4=CC(=O)C=C[C@@]4(C)[C@]3(F)C(O)C[C@]21C (stereo partly specified),6.75µM,nt,nt,3.38µM
COc1cccc(CNC(=O)CN2C(=O)COc3ccc(S(=O)(=O)Nc4ccccc4)cc32)c1,nt,i,nt,nt
COc1ccc(-n2nc(C(=O)NCC(=O)NC(C)C)c3ccccc3c2=O)c(OC)c1,i,i,i,i
COc1cccc(NS(=O)(=O)c2ccc3[nH]cc(C(=O)NCCC(C)C)c(=O)c3c2)c1,9.28µM,i,i,i
CC(=O)c1cccc(NC(=O)c2cc(-c3ccncc3)nc3ccccc23)c1,11.7µM,i,i,?
CCNc1ccc(C(=O)OCC)cc1NC(=O)c1cccc(S(=O)(=O)N(C)c2ccccc2)c1,?,i,i,2.3µM
COc1ccc(CN2CC(=O)N(c3cccc(Cl)c3)C2=S)cc1OC,10µM,i,i,i
CCC(=O)N1CCc2cc(S(=O)(=O)NCCC(=O)Nc3ccc(CC)cc3)ccc21,nt,i,nt,nt
O=C(CC1C(=O)NCCN1Cc1cccc(Oc2ccccc2)c1)NCC1CCOCC1 (stereo unspecified),i,nt,i,i
O=C(/C=C/c1ccc(Cl)cc1)N1CCN(c2ccc([N+](=O)[O-])c(N3CCOCC3)c2)CC1,?,i,i,10µM
CC(=O)C1=C(c2ccc(Cl)cc2)N(C(C)=O)n2c(nnc2C2CCCCC2)S1,nt,i,nt,nt
CC(=O)c1ccc(NC(=O)c2sc(-n3nc(C)c(Cc4ccccc4)c3C)nc2C)cc1,nt,i,nt,nt
Cc1cc(NC(=O)CSCC(=O)Nc2cc(C(F)(F)F)ccc2N2CCCC2)no1,?,i,i,i
O=C(/C=C/c1ccco1)N(Cc1ccc(Cl)cc1)C1CCS(=O)(=O)C1 (stereo unspecified),i,3.2µM,i,?
Cc1cccc(C(=O)Nc2nnc(S(=O)(=O)N(C)Cc3ccco3)s2)c1,i,7.9µM!,i,i
CC(C)C(=O)N1CCN(c2nc(-c3ccc(Cl)cc3)cs2)CC1,i,32µM,i,i
COc1ccc(NC(=O)c2ccc(=O)[nH]c2)cc1S(=O)(=O)N1CCCCC1,i,i,i,i
CCOC(=O)C(CC)Sc1nnc2[nH]c(=O)cc(C)n12 (stereo unspecified),nt,i,nt,nt
CC(C)=CCC1=C(OCC(=O)O)C(=O)c2ccccc2C1=O,13µM,10µM,i,2.9µM
Cc1cc(C)c(C#N)c(Nc2ccc3c(c2)OCCO3)n1,nt,i,i,?
O=C(CSc1nc2c([nH]c3ccccc32)c(=O)n1-c1ccccc1)NCc1ccc(F)cc1,nt,i,nt,nt
CC(C)c1nn2c(=O)cc(COC(=O)c3ccc(NC(=O)c4cccs4)cc3)nc2s1,nt,i,nt,nt
COc1ccccc1CNC(=O)CCn1c(=O)c2cccn2c2cccnc21,nt,i,nt,nt
SMILES,Pf growth 48h,Sm TGR block,SARS PLpro yeast,Pf growth 96h
CCCc1ccc(S(=O)(=O)N2CCN(C(C)C(=O)NCc3ccccc3)CC2)cc1 (stereo unspecified),?,i,i,?
COc1ccc(CCNC(=O)C2CCN(S(=O)(=O)c3ccc4nc5c(c(C(=O)O)c4c3)CCCC5)CC2)cc1OC,i,i,i,9.3µM
CCN1C(=O)[C@H]2[C@@H](c3ccc(-c4cccc(Cl)c4)cc3)N[C@@](C)(C(=O)OC)[C@H]2C1=O,13.1µM,?,i,?
COc1ccc(N(C(=O)c2snc(C(N)=O)c2N)C(C(=O)NCc2ccccc2)c2ccc(O)cc2)cc1OC (stereo unspecified),?,i,i,i
CN(C)C1=NC[C@H](Cc2ccccc2)N1CCCC1CCCC1,9.3µM,i,i,?
Cc1c(NC(=O)c2cccc(S(=O)(=O)N3CCOCC3)c2)c(=O)n(-c2ccccc2)n1C,i,i,i,8.3µM
Cc1ccc2cc(CN(CC3CCCO3)C(=S)NCc3ccco3)c(=O)[nH]c2c1 (stereo unspecified),?,i,i,i
Cc1noc(-c2ccc(N3CCCCC3)c([N+](=O)[O-])c2)n1,nt,i,nt,nt
COc1cccc(CNC(=O)c2ccc(CS(=O)c3ccccc3)o2)c1 (stereo unspecified),i,?,i,?
COc1cccc(C(=O)NNC(=O)Cc2ccc(Cl)cc2)c1,i,i,i,2.94µM
CCN(CC)CC(=O)Nc1ccc(-c2nc3cc(NC(=O)CN(CC)CC)ccc3o2)cc1,2.6µM,i,i,i
Cc1ccc(C)c(CNC(=O)c2sc3ncnc(N(C)C4CCCCC4)c3c2C)c1,nt,i,nt,nt
O=CN1CCN(C(=O)C(=O)c2cn(CC(=O)N3CCCCC3)c3ccccc23)CC1,i,i,i,i
CCCOC(=O)c1ccc(Oc2c(-c3ccc(OCC)cc3O)n[nH]c2C)cc1,5.2µM,i,i,i
NC(=O)c1ccccc1NC(=O)CCCc1ccccc1,i,i,i,i
CCN(CC)CCC(c1ccc(N(C)C)cc1)c1c(OC)cc(OC)c2c(-c3ccccc3)cc(=O)oc12 (stereo unspecified),8.28µM,i,i,3.7µM
Cc1cc(C)cc(-n2c3nc4ccccc4nc3c3c(=O)n(Cc4ccco4)cnc32)c1,?,15.8µM,i,nt
CCCCCn1c(CCNC(=O)c2cccc(C)c2)nc2ccccc21,nt,i,nt,nt
CCOC(=O)CC(=O)CSc1nc(-c2cccnc2)cc(C)c1C#N,i,i,i,i
COc1ccc([C@]23Cc4ccccc4C(O2)c2c(c4ccc(OC)cc4oc2=O)O3)cc1,?,?,?,1.7µM
O=C(N/N=C\C=C\c1ccco1)c1cncc(Br)c1,i,18µM,i,i
CC(=O)Nc1cc(-c2ccccc2)ccc1O,?,i,i,i
CCN1C(=O)[C@H]2[C@@H](c3ccc(-c4ccccc4)cc3)N[C@@](C)(C(=O)OC)[C@H]2C1=O,9.28µM,39.8µM,i,?
CCOC(=O)Cn1c(=O)c(F)cn(Cc2ccc(OC)c([N+](=O)[O-])c2)c1=O,i,i,i,10.4µM
N#CCCN(CCC#N)S(=O)(=O)c1ccc(C(=O)Nc2nc(-c3ccccc3)c(C(=O)c3ccccc3)s2)cc1,i,i,i,i
SMILES,Pf growth 48h,Sm TGR block,SARS PLpro yeast,Pf growth 96h
CC1CCCCN1S(=O)(=O)c1ccc(NC(=O)c2cccs2)cc1 (stereo unspecified),15µM,i,i,?
Cc1cccn2c(=O)c(/C=C3\SC(=S)NC3=O)c(NCCCN3CCOCC3)nc12,13µM,i,i,?
COc1ccc(C(=O)Cn2cc[n+](C)c2)cc1,11.7µM,i,i,i
O=[N+]([O-])c1ccc(/C=N/Nc2nc3ccccc3o2)cc1,i,i,i,9.28µM
Cc1cc2ccccc2c(=O)n1CC(=O)NCC(=O)N1CCCC1,i,i,i,12µM
COc1cccc(CCc2nnc(CCC(=O)NCCc3cccc(C)n3)o2)c1,i,i,i,?
O=C(NNC(=O)c1ccccc1-n1cccc1)c1ccc(Cl)nc1,i,i,i,i
O=[N+]([O-])c1cc(S(=O)(=O)N2CCCCCC2)ccc1F,i,22.4µM,i,?
Cc1ccc(NC(=O)Cn2c(=O)oc3cc(S(=O)(=O)N4CCCCC4)ccc32)c(Cl)c1,nt,i,nt,nt
COC(=O)C1=C(C)N(Cc2ccccc2)C(=NCc2cccc(Cl)c2)N[C@H]1c1cccc(F)c1,8.3µM,i,i,?
COc1ccc(/C=c2\sc3nc(=O)c(C)nn3c2=O)c(OC)c1,i,i,i,i
